The text below walks through data of ChEMBL document CHEMBL1961873, “Compounds: GSK PKIS; Assays: Nanosyn kinase panel” (2012).

The term inhibition denotes the relative decrease from the control value, in per cent.

For assay [1], the target named is Mitogen-activated protein kinase kinase kinase kinase 4 (Homo sapiens) (UniProt O95819). As to conditions: at 1 µM.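 Also: reported figure is an averaged inhibition value.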
For assay [2], the target named is Dual specificity mitogen-activated protein kinase kinase 1 (Homo sapiens) (UniProt Q02750). As to conditions: at 0.1 µM.
For assay [3] the target is unchanged. As to conditions: at 1 µM.
The target in assay [4] is Misshapen-like kinase 1 (Homo sapiens) (UniProt Q8N4C8). As to conditions: at 0.1 µM.
Assay [5] has the same target. Particulars: at 1 µM.
The target in assay [6] is T1, Serine/threonine-protein kinase 4 (Homo sapiens) (UniProt Q13043).
T1 sequence (whole entry): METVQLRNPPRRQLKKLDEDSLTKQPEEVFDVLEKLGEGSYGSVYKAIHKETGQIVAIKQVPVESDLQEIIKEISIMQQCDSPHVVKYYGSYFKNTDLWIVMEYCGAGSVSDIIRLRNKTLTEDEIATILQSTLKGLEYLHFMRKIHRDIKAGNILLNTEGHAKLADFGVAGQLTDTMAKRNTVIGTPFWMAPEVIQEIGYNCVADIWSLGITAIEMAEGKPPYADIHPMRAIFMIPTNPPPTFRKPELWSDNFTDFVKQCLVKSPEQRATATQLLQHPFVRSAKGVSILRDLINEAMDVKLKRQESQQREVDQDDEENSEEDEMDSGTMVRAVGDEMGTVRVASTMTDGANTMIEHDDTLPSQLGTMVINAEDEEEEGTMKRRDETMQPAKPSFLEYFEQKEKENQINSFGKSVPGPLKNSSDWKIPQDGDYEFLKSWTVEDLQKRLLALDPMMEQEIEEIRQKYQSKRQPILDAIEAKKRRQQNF
As to conditions: at 0.1 µM.

Assay [7] addresses T1, Serine/threonine-protein kinase 4 (Homo sapiens). As to conditions: at 1 µM.
Assay [8] addresses T2, Serine/threonine-protein kinase 3 (Homo sapiens) (UniProt Q13188).
T2 sequence (whole entry): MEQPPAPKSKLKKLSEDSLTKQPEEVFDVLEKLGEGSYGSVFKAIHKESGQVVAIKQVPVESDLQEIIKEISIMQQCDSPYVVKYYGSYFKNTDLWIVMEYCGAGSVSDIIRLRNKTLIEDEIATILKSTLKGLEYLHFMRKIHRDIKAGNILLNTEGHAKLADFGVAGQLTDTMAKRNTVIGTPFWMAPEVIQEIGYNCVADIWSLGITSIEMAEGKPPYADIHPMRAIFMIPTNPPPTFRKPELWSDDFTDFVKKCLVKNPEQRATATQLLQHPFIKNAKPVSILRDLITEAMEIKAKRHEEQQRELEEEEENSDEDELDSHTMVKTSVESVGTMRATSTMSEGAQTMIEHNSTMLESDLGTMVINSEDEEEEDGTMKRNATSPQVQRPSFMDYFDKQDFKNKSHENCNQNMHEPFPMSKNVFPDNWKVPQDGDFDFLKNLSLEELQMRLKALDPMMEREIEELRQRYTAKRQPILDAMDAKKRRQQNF
As to conditions: at 0.1 µM.

Assay [9] has as its target Serine/threonine-protein kinase 26 (Homo sapiens) (UniProt Q9P289). Particulars: at 0.1 µM.
For assay [10] the target is unchanged. As to conditions: at 1 µM.
The target of assay [11] is Serine/threonine-protein kinase PAK 1 (Homo sapiens) (UniProt Q13153). Particulars: at 0.1 µM.
For assay [12] the target is unchanged. As to conditions: at 1 µM.
The target of assay [13] is Serine/threonine-protein kinase PAK 2 (Homo sapiens) (UniProt Q13177). As to conditions: at 0.1 µM.
Assay [14] shares this target. Particulars: at 1 µM.
Assay [15] addresses Serine/threonine-protein kinase PAK 3 (Homo sapiens) (UniProt O75914). Particulars: at 0.1 µM.
Assay [16] has the same target. As to conditions: at 1 µM.
The target of assay [17] is Serine/threonine-protein kinase PAK 5 (Homo sapiens) (UniProt Q9P286). Particulars: at 0.1 µM.
For assay [18] the target is unchanged. Particulars: at 1 µM.
Assay [19] deals with Serine/threonine-protein kinase PAK 6 (Homo sapiens) (UniProt Q9NQU5). As to conditions: at 0.1 µM.
Assay [20] concerns the target T2, Serine/threonine-protein kinase 3 (Homo sapiens). As to conditions: at 1 µM.

Sequence of Serine/threonine-protein kinase PAK 3 (Homo sapiens) (O75914 whole entry, looked up): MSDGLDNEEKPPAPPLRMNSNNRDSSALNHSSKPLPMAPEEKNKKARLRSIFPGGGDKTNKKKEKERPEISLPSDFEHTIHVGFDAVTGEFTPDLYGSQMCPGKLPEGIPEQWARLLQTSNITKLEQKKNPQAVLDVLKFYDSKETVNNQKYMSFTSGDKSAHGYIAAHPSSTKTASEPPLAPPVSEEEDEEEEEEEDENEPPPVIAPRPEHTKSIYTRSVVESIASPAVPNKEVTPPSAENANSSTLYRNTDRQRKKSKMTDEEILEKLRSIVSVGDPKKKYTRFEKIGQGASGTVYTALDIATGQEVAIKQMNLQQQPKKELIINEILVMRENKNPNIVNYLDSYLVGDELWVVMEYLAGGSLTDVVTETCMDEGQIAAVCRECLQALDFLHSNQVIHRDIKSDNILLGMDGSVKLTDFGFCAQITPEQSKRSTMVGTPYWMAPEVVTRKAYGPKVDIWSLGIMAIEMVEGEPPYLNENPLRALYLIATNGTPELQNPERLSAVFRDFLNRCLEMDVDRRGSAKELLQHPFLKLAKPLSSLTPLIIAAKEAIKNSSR
Sequence of Serine/threonine-protein kinase PAK 2 (Homo sapiens) (Q13177 whole entry): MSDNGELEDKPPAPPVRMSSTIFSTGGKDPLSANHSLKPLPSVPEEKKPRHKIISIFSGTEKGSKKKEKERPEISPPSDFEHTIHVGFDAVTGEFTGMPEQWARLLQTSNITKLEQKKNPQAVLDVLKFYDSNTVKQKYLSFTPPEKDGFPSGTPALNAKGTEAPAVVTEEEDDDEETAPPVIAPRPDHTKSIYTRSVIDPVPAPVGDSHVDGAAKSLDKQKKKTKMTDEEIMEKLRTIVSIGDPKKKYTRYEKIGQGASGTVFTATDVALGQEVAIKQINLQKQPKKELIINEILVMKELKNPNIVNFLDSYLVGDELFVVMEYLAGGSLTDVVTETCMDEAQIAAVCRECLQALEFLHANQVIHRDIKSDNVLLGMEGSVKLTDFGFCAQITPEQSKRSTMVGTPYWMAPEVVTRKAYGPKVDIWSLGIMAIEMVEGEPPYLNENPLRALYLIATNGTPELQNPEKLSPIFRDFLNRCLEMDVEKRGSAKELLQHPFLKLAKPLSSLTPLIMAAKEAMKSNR
Sequence of Misshapen-like kinase 1 (Homo sapiens) (Q8N4C8 whole entry, looked up): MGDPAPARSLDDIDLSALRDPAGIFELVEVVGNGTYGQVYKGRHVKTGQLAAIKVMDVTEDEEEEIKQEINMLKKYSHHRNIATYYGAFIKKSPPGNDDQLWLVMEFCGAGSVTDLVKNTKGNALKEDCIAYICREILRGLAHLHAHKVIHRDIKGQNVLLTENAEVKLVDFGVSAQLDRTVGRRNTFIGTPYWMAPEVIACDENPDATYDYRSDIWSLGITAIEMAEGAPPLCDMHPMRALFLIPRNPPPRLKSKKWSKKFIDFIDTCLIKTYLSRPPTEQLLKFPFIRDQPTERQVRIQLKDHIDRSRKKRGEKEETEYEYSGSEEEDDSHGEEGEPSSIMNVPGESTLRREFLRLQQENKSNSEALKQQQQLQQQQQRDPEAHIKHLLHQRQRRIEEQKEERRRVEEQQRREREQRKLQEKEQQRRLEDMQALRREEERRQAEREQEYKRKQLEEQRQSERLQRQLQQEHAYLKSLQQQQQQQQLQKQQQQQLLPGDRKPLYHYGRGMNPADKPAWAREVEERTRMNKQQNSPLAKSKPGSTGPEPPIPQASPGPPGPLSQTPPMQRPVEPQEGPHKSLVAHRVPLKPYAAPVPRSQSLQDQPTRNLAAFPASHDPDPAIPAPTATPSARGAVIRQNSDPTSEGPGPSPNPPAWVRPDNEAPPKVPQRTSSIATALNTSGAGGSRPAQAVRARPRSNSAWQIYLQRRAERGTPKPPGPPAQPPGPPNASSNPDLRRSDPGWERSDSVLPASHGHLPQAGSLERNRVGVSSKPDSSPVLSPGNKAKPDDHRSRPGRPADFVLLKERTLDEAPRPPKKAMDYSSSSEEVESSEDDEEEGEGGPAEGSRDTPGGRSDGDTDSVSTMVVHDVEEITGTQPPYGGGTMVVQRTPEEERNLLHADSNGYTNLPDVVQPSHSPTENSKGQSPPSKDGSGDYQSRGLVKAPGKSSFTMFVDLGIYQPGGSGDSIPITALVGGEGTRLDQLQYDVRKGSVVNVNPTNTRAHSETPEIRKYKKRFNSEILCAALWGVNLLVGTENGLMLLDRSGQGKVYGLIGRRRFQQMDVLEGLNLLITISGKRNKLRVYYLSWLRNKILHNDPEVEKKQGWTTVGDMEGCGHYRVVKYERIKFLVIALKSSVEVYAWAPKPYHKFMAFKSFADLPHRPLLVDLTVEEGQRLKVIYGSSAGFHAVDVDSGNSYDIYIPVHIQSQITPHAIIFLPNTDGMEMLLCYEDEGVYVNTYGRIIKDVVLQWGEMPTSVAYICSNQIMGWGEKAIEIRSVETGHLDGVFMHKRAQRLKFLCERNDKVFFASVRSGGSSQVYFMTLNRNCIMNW
Sequence of Serine/threonine-protein kinase PAK 5 (Homo sapiens) (Q9P286 whole entry, looked up): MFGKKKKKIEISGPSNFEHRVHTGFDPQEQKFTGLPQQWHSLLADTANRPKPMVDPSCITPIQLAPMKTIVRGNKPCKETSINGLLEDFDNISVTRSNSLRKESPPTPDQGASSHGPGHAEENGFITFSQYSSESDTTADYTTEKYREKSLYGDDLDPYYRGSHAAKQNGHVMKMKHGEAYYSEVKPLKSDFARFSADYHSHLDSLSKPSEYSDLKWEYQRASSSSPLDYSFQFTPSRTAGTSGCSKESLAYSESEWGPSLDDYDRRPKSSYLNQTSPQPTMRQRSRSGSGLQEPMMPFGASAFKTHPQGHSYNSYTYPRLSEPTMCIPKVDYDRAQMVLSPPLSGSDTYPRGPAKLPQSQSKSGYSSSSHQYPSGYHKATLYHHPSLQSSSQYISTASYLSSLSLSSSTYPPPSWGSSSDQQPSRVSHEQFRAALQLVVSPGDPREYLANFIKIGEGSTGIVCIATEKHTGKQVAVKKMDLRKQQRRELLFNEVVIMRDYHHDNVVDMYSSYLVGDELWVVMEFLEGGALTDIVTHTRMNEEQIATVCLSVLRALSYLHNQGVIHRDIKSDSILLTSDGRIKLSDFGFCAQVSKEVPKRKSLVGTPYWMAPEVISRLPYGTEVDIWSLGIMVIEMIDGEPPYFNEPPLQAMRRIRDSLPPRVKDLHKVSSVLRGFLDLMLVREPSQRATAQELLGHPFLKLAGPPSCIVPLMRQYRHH
Sequence of Serine/threonine-protein kinase PAK 6 (Homo sapiens) (Q9NQU5 whole entry, looked up): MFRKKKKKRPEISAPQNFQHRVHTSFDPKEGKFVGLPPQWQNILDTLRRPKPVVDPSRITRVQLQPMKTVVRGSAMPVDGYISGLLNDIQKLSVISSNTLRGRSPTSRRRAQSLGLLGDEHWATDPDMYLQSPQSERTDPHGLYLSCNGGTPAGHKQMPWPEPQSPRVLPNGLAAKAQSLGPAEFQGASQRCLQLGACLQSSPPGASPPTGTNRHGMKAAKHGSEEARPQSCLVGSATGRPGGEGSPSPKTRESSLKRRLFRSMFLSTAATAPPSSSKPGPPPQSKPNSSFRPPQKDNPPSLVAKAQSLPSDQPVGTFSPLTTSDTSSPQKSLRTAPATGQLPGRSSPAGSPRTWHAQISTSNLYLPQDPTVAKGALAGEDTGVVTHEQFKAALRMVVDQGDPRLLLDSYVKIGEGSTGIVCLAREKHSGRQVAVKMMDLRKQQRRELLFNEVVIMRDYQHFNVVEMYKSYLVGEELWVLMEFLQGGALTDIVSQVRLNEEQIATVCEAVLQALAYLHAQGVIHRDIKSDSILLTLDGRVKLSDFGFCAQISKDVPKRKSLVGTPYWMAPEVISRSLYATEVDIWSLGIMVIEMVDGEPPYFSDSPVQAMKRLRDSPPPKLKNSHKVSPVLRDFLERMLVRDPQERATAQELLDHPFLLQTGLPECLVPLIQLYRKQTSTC
Sequence of Mitogen-activated protein kinase kinase kinase kinase 4 (Homo sapiens) (O95819 2-1239 limits assumed): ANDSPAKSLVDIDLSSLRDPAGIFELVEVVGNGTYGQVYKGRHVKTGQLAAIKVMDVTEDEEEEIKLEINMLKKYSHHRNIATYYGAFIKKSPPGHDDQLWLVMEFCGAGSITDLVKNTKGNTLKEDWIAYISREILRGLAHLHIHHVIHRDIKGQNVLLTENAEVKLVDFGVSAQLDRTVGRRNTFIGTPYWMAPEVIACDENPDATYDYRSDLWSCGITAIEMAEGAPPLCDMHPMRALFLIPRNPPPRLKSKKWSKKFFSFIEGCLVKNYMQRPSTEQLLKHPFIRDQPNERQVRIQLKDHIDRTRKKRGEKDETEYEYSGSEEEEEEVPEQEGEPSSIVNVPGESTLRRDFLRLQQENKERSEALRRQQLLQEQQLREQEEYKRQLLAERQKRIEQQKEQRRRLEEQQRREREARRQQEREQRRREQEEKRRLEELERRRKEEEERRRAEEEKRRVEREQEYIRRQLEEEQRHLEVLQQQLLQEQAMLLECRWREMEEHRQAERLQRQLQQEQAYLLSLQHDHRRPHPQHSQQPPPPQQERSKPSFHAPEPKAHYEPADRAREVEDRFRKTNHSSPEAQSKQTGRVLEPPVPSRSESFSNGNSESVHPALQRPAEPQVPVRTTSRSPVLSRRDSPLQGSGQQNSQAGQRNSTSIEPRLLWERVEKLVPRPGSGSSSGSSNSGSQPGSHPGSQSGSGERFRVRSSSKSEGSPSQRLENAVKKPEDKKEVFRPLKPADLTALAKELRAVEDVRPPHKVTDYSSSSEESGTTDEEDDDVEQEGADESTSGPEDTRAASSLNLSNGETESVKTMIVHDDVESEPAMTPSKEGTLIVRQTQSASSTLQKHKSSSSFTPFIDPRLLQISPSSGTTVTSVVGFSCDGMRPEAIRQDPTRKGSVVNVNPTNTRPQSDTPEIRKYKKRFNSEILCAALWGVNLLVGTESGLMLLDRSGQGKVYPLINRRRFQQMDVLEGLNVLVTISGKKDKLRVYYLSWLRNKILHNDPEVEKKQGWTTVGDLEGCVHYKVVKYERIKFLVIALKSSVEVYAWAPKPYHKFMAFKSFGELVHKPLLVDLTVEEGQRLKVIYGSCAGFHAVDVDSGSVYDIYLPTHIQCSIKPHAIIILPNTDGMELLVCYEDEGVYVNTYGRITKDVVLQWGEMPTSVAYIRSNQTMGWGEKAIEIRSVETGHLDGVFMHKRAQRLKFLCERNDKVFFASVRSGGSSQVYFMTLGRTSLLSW

In the case of `CCn1c(-c2nonc2N)nc2c(C#CC(C)(C)O)nc(O[C@@H](CN)c3ccccc3)cc21`, the inhibition in [1] was 20.4%; in assay [2] it was -0.01%; in [3] it was 6.28%; in assay [4], 2.21%; in assay [5], 11%; in assay [6] it was 3.02%. For the same compound, the inhibition in assay [7] is 15.9%; in assay [8], 1.12%; in assay [9], 1.22%; in assay [10] it was 10.8%; in assay [11], 0.39%; in assay [12], 14%. Besides, the inhibition in assay [13] was 7.41%; in assay [14], 48.9%; in [15], -0.59%; in assay [16], 15.6%; in assay [17], 49.1%; in assay [18], 62.2%. Moreover, the inhibition in [19] was determined as 59.9%.
On to `COc1cccc(COc2cc(-n3cnc4ccccc43)sc2C(N)=O)c1`, for which the inhibition in [1] is 18.5%; in [2] it was 0.36%; in [3] it was 0.58%; in [4] it was 3.1%; in assay [5], 16.3%; in [6] it was -1.11%. In addition, the inhibition was 2.62% in assay [7]; 0.35% in assay [8]; 1.4% in [20]; 1.25% in [9]; -1.08% in assay [10]; 0.1% in assay [11]. For the same compound, the inhibition was 2.97% in assay [12]; 0.38% in [13]; 0.1% in [14]; 0.88% in assay [15]; 1.18% in assay [16]; -2.95% in assay [17]. Moreover, the inhibition is -5.64% in assay [18] and 1.2% in [19].
For the compound `COc1cc(C=NNc2ncnc3c2cnn3Cc2ccccc2)ccc1O`, the inhibition in assay [1] was 7.51%; in assay [2], -3.29%; in assay [3], -4.65%; in assay [4], -2.43%; in [5] it was 5.48%; in [6], -3.73%. Besides, the inhibition is -2.3% in assay [7]; -4.05% in [8]; -0.82% in [20]; 1.58% in assay [9]; 2.28% in assay [10]; 0.64% in [11]. The inhibition in [12] was -2.75%; in [13] it was -2.02%; in [14], -0.63%; in assay [15] it was -5.99%; in assay [16] it was -4.57%; in [18] it was -5.56%. In addition, in assay [19], the inhibition was -0.81%.
On to `CCn1c(-c2nonc2N)nc2c(C#CC(C)(C)O)ncc(OCC3CCNCC3)c21`, for which the inhibition was determined as 17.6% in assay [1]; 5.08% in assay [2]; 4.1% in assay [3]; 5.98% in assay [4]; 13.3% in assay [5]; 8.62% in assay [6]. Besides, the inhibition in assay [7] was found to be 16.3%; in assay [8] it was 8.69%; in assay [20], 14.7%; in assay [9], 0.23%; in assay [10], 3.31%; in assay [11] it was 5.46%. Moreover, the inhibition in [12] was 7.18%; in [13], 2.42%; in assay [14], 12.7%; in assay [15] it was 5.37%; in assay [16] it was 7.15%; in assay [17] it was 48.8%. Moreover, the inhibition stood at 76% in [18] and 19.2% in assay [19].
On to `CCn1c(-c2nonc2N)nc2c(C#CCN)ncc(OCCCN)c21`, for which the inhibition is 6.77% in assay [1]; -2.28% in assay [2]; -2.9% in [3]; -0.45% in assay [4]; 11.5% in [5]; 2% in assay [6]. The inhibition in assay [7] is 5.35%; in assay [8] it was 2.31%; in [20] it was 6.61%; in assay [9], 1.82%; in assay [10] it was 2.79%; in assay [11] it was -1.61%. Also, the inhibition was 2.32% in assay [12]; -1.05% in assay [13]; -1.34% in [14]; -1.06% in assay [15]; -0.65% in assay [16]; 3.08% in assay [17]. Besides, the inhibition was determined as 3.52% in assay [18] and 17% in assay [19].
With `Cc1cc(-c2ccco2)cc(C)c1/C=C/c1cncc(-c2nn[nH]n2)c1`, the inhibition in [1] was -0.27%; in assay [2], 3.02%; in assay [3] it was 3.14%; in [4], 1.5%; in [5], 0.04%; in assay [6] it was 0.26%. Besides, the inhibition was 0.16% in assay [7]; -0.6% in assay [8]; 0.69% in assay [20]; 1.06% in assay [9]; 11.6% in [10]; 1.26% in [11]. Also, the inhibition in [12] is 2.13%; in assay [13] it was -1.09%; in assay [14] it was -0.44%; in assay [15], 0.76%; in assay [16] it was 0.92%; in assay [17], -7.1%. Further, the inhibition is -2.25% in assay [18] and 5.79% in assay [19].
For the compound `COc1cccc(-n2ncc3c(N/N=C/c4ccncc4)ncnc32)c1`, the inhibition amounted to 67.7% in assay [1]; 7.89% in assay [2]; 7.23% in assay [3]; 16.2% in [4]; 55.4% in assay [5]; 9.07% in assay [6]. Further, the inhibition in assay [7] turned out to be 12.8%; in assay [8], 5.41%; in assay [20] it was 10.7%; in [9], 0.95%; in assay [10], 7.18%; in [11] it was 5.78%. Besides, the inhibition was determined as 7.75% in assay [12]; 3.04% in [13]; 2.37% in [14]; 5.73% in assay [15]; 5.78% in [16]; 0.19% in assay [17]. Moreover, the inhibition is 6.09% in assay [18] and -2.81% in assay [19].
